# Wee1 degr inh = Wee1 degradation inhibitors, primary screen, cell-based, HeLa, Wee1K328M-luciferase, luminescence; Wee1-like protein kinase (Homo sapiens), P30291; HeLa Luc-Wee1K328M stability; 100% = proteasome inhibitor MG132 effect; reporter increase, % at 5 µM; 1.2% of 220,000 active;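 active = activation above the mean of all tested compounds plus 3 SD, set per screening run, cut at about 8.8% in these data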;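 note: cells exposed to compound for 20 h before luminescence read; 0% = DMSO alone and 100% = MG132 at 30 µM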
# Target sequence (P30291 whole entry K328M): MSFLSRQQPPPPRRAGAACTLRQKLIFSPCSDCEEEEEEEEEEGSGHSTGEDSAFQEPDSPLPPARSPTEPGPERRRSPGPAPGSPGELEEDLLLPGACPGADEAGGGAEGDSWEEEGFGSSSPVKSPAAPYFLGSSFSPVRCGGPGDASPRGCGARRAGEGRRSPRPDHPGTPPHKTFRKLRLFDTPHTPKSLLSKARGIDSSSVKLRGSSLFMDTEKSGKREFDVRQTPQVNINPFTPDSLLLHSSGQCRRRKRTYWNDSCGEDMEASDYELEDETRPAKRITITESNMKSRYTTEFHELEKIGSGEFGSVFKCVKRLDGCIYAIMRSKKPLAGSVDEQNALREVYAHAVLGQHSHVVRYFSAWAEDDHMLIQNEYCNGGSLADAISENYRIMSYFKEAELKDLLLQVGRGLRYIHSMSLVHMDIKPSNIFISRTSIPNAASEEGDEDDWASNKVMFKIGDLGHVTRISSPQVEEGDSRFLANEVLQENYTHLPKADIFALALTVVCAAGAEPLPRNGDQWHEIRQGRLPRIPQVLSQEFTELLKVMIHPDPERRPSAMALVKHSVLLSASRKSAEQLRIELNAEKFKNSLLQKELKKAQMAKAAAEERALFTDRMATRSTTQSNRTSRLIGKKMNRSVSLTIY
# Platelet DG rel = inhibitors of platelet dense granule secretion, primary screen, cell-based, MLPCN, human platelets | human platelet-rich plasma, SFLLRN dense granule ATP release, luminescence | inhibition, %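 (compounds screened at 7.5 µM in platelet-rich plasma)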 | 0.22% of 300,000 active | AID 1663, 2009;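 active = mean replicate score, as percent of positive control, at or above 50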
# HIF act = HIF pathway transcriptional activators, primary screen, cell-based, U2OS HRE-luciferase, luminescence | U2OS HRE-luciferase reporter; normalized: DMSO 0%, desferrioxamine 100% | activation, % at 7.5 µM (by protocol) | 0.32% of 300,000 active;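 active = mean activation of at least 10% of the iron chelator positive control signal, with at least half of replicates also reaching 10%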
# KLF5 inhibitor = KLF5 expression inhibitors, primary screen, DLD-1 cells, luminescence. 0.23% of 290,000 active. DLD-1 KLF5 promoter-luciferase reporter. inhibition, % at 5 µM;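 active = inhibition above a per-plate limit of that plate's mean compound inhibition plus 3 SD, cut at about 60% in these data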;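 note: 0% = DMSO wells and 100% = LY294002 at 200 µM; higher means less KLF5 promoter-driven luciferase light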
# aSyn UTR inh = MLPCN primary screen, SNCA 5' untranslated region. alpha-synuclein 5'UTR reporter, inhibitor activity. 0.82% of 300,000 active. inhibition, % (tested at 7.5 µM). AID 1813, 2009; in the data active = inhibition above about 60%;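 note: H4 neuroglioblastoma cells stably carrying SNCA 5'UTR luciferase fusion; 0% = DMSO wells and 100% = positive control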
# Active calls of the source: *; nt = not tested or not shown. In the library only some 2.1% were active in any assay of this set; here they are far more common.
SMILES,Wee1 degr inh,Platelet DG rel,HIF act,KLF5 inhibitor,aSyn UTR inh
Cc1ccc(CSc2nnc(-c3ccncc3)o2)c(C)c1,5,-1,0,-29,-17
Cc1c(C(=O)N(C)Cc2cccc(F)c2)oc2c(Cl)cccc12,nt,3,0,13,40
CCN=C1S/C(=C\c2ccc(O)c(OCC)c2)C(=O)N1CC,-1,29,1,-18,68*
Cc1ccc(Nc2nc(N)nc(-c3oc4ccccc4c3C)n2)cc1,2,-4,9,58,91*
Cc1ccc(/C=N/NC(=O)c2nn(C)cc2Cl)cc1,4,53*,2,-46,-108
COc1ccc(/C=N\NC(=O)c2cccc(F)c2)cc1COc1ccccc1,nt,5,1,nt,88*
c1ccc2oc(C3=NNC(=NC4CC4)SC3)cc2c1,15*,6,2,-70,-135
Cc1ccc(OCCn2c(NC(=O)c3ccco3)nc3ccccc32)cc1,1,5,0,-16,67*
COc1ccc(-c2csc(NC(=S)NC(=O)/C=C/c3ccco3)n2)cc1Br,4,7,1,-6,91*
O=C(CSc1nc2[nH]ncc2c(=O)[nH]1)Nc1ccccc1F,nt,0,0,nt,7
Cc1ccc(-n2c(C(C)C)nc3oc4ccccc4c(=O)c3c2=O)cc1,10*,-3,3,-23,-111
CCn1c(CNC(=O)c2ccc(F)cc2)cc2ccccc21,nt,-2,0,-78,-36
O=C(O)Cn1cccc1C(=O)c1ccccc1,9.2*,-2,nt,-8,nt
Cc1ccc(C2(c3ccc(C)cc3)CC2C(=O)Nc2ccc([N+](=O)[O-])cc2O)cc1 (centres undefined),-2,-2,-2,3,67*
CCOC(=O)N1CCN(C2CC(=O)N(c3ccc(Cl)c(Cl)c3)C2=O)CC1 (centres undefined),-1,nt,nt,-22,nt
CN(C)c1ccc(/C=C(\C#N)c2ccccc2)cc1,16*,nt,nt,-17,nt
CC(C)N1CC(C(=O)Nc2ccc(C#N)cc2)CC1=O (centres undefined),nt,2,-4,-18,0
O=C(Nc1nc(-c2ccccn2)cs1)c1ccc(Cl)s1,10.0*,-23,nt,10,68*
Cc1cccc(NC(=S)N2N=CCC2c2ccccc2)c1 (centres undefined),0,0,2,-103,-125
COc1ccc(Cl)cc1S(=O)(=O)N1CCCC1=O,10.0*,-1,0,4,19
CC(C)c1ccccc1NC(=O)CNCCOc1ccccc1F,nt,3,0,-2,4
N#Cc1cc2c(nc1Cl)CCC2,1,nt,nt,-6,nt
O=C(Nc1nc(-c2ccccn2)cs1)c1ccc(S(=O)(=O)N2CCCCC2)cc1,2,3,16*,46,57
CC(C)c1ccc2nc(SCC(=O)NCC3CCCO3)c(C#N)cc2c1 (centres undefined),nt,6,2,-43,-143
Cc1cc(C)c2c(N)c(C(=O)c3ccccc3)sc2n1,11*,-4,0,-5,41
SMILES,Wee1 degr inh,Platelet DG rel,HIF act,KLF5 inhibitor,aSyn UTR inh
O=C1c2cccc3cccc(c23)C(=O)N1CCCc1n[nH]c(=S)n1-c1ccccc1,3,6,0,-12,12
CC(C)Oc1ccc(-c2nn(-c3ccccc3)cc2/C=c2\sc3ncnn3c2=O)cc1,10*,nt,nt,3,nt
Cc1c(CC(=O)NCC(C)C)c(=O)oc2cc3c(cc12)CCC(C)(C)O3,nt,0,0,-45,-26
Cc1cccnc1Nc1nc(-c2ccccn2)cs1,3,21,182*,11,51
COc1ccc(OC)c(-c2nnc(SCC(=O)N3CCCC3)o2)c1,nt,-24,0,-19,14
COc1ccc(C2=Nn3c(nnc3-c3ccncc3)SC2)cc1,-2,2,4,-14,8
CCOc1ccc(C2=Nn3c(nnc3-c3ccc(OC)cc3)SC2)cc1,7,-11,-2,-5,84*
COc1ccc(C)cc1NS(=O)(=O)c1ccc(-c2cnc(C3CC3)o2)cc1,nt,14,0,61,102*
Cc1oc2c(c1C(=O)N1CCC(C)CC1)C(=O)c1ccccc1C2=O,-1,-15,-1,-23,83*
CCc1nc2oc3ccccc3c(=O)c2c(=O)n1-c1ccc(C)cc1,3,-4,5,-28,-139
Cc1c(O)ccc(/C=N/Nc2ncccc2[N+](=O)[O-])c1O,nt,63*,8,-21,-39
O=C(O/N=C(\c1ccccc1)c1ccncc1)c1ccccc1Cl,9.6*,1,0,12,8
COc1ccc(OCc2cc(/C=N\NC(=O)c3ccccc3)ccc2OC)cc1,nt,9,4,4,-53
N=c1c2c(ncn1Cc1ccco1)Oc1c(ccc3ccccc13)C2c1ccccc1 (centres undefined),-4,8,0,-31,-25
COc1ccc(N=C2C(=Nc3ccc(OC)cc3)N(c3ccc(OC)cc3)C(=S)N2C(=O)c2ccc(OC)cc2)cc1,0,0,0,-18,-9
O=[N+]([O-])c1cccnc1N/N=C/c1ccccc1O,-3,43,21*,-45,48
Cc1ccc(S(=O)(=O)NCCN=Cc2ccc(N(C)C)cc2)cc1,nt,2,0,-22,-4
O=C(NCc1cnc2ccccn12)C1CCC(=O)N(Cc2ccccc2F)C1 (centres undefined),nt,-11,-1,-15,-11
CCOC(=O)c1cc(-c2ccccc2)n(Cc2cc(CC)no2)n1,nt,-1,1,nt,5
O=C(Nc1nc2ccccc2n1CCOc1ccccc1)c1ccco1,1,0,1,-17,58
C[C@H](NC(=O)c1ccccc1)C(=O)Nc1nc(-c2ccccn2)cs1,-2,4,-1,-26,-11
Nc1ccccc1C(=O)NNc1c2ccccc2nc2ccccc12,4,8,2,-58,-52
CC1(C)CC(=O)C2=C(C1)Nc1ccccc1NC2c1ccc(F)cc1 (centres undefined),nt,0,2,-16,6
Cc1nn(Cc2ccccc2Cl)c(Cl)c1C(=O)NCCc1ccccc1,10*,-3,2,-135,-54
CCOC(=O)C1CCN(C(=O)c2c(C)oc3c2C(=O)c2ccccc2C3=O)CC1,-1,-19,0,5,72*
O=C1CC(N2CCN(S(=O)(=O)c3ccc(Cl)cc3)CC2)C(=O)N1CCc1ccccc1 (centres undefined),-3,-6,0,-15,-6
CCN(CC)S(=O)(=O)c1cccc(C(=O)N/N=C2\CC(=O)CC(C)(C)C2)c1,9.5*,2,1,-14,-16
Cc1ccc(N=Nc2c(=O)[nH]n3c(C)cc(C)nc23)cc1,11*,5,-1,-5,-4
CCN(CC)C1CC(=O)N(c2cccc(C)c2)C1=O (centres undefined),10.0*,1,0,-24,-6
Cc1ccc(C(=O)c2cc([N+](=O)[O-])ccc2N2CCOCC2)cc1,-1,0,0,10,92*

# High-throughput results (PubChem)
